# This is a sample that favours compounds with a hit; in the whole collection about 5.8% have one here.
# RORgamma inh: qHTS for inhibitors of ROR gamma transcriptional activity | Nuclear receptor ROR-gamma (Mus musculus), P51450 | Drosophila S2 Gal4-RORgamma UAS-luciferase reporter, 20 h | Potency, µM (doses to about 53.6 µM), for inactives: at the highest dose activity change, negative = inhibition, usual class: inhibitors | hit rate 5.4% among 310,000; further: potency means the concentration at half of the fitted maximal effect; on the % scale 0 is the no-effect control and ±100 the full control effect; nearly all actives have a fitted effect of over 60% in size
# Target sequence (P51450 whole entry, looked up, the tested form may be a part): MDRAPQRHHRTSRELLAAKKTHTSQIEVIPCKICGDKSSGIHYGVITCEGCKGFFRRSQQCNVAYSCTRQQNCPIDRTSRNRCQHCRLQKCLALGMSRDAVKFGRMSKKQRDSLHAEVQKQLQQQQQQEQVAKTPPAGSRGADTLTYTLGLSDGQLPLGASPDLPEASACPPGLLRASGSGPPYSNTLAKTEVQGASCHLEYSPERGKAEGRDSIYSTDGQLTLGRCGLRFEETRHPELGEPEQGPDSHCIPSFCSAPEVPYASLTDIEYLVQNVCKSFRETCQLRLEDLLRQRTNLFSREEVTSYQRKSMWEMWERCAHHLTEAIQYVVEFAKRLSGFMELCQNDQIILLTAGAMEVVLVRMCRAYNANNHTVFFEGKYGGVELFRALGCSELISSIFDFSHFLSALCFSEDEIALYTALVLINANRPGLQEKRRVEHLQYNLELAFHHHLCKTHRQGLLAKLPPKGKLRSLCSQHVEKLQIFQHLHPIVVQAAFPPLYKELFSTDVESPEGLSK
#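 A Gal4/UAS one-hybrid system in insect cells: metallothionein-promoter Gal4–ROR gamma fusion plus Photinus luciferase reporter. Copper sulfate 700 uM final, 20 hr ambient incubation, luminescent detection after 10 min with reagent.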
# TRPV1 ag: HTS Assay for Compounds that Act as Agonists of the Vanilloid Receptor 1. Transient receptor potential cation channel subfamily V member 1 (Homo sapiens), Q8NER1. TRPV1-expressing cells, Fluo-8 calcium influx, agonist mode. activation, % at 8.33 µM. hit rate 0.19% among 320,000. AID 540275, 2011; in the data active means activation above about 80%; inconclusive means between about 30% and that limit; further: 0% is about no effect
#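 TRPV1-expressing cells were cultured overnight at 35.5C and loaded with Fluo-8 calcium dye for 40 to 90 min at room temperature. After a 10 s baseline, compound was added and calcium influx was read kinetically for 3 min (ex 480/em 520 nm).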
# Gal4-VP16 FLuc: VP16 counterscreen qHTS for inhibitors of ROR gamma transcriptional activity | Potency, µM (top dose mostly 53.6 µM), inactives show at the highest dose activity, negative = inhibition, usual class: inhibitors | AID 2546, 2010 | Drosophila S2 Gal4-VP16 UAS-luciferase, luminescence, 20 h | hit rate 3.5% among 310,000;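 further: Gal4-VP16 expression switched on by copper sulfate through the metallothionein promoter; potency means the concentration at half of the fitted maximal effect; on the % scale 0 is the no-effect control and ±100 the full control effect; nearly all actives have a fitted effect of over 50% in size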
# uPA surface inh: qHTS for Inhibitors of Cell Surface uPA Generation | cell surface uPA generation assay, qHTS | Potency, µM (titrated, usually from 38.3 µM), for the others: top-dose activity change, negative = inhibition, actives largely listed as inhibitors | hit rate 0.31% among 330,000; active means well fitted inhibition curve with a large enough effect; inconclusive means small, poorly fitted or top-dose-only effect; inactive means no such curve, though single readings can be large or run the other way; tested in mouse RAW 264.7 cells; further: potency means the concentration at half of the fitted maximal effect; on the % scale 0 is the no-effect control and ±100 the full control effect; nearly all actives have a fitted effect of over 55% in size
# TRPV1 potentiator: HTS Assay for Compounds that Act as Potentiators of the Vanilloid Receptor 1. AID 540277, 2011. hit rate 0.02% among 320,000. TRPV1-expressing cells, Fluo-8 calcium influx, capsaicin EC20 potentiation. potentiation, % at 8.33 µM. Transient receptor potential cation channel subfamily V member 1 (Homo sapiens), Q8NER1; in the data active means potentiation above about 80%; inconclusive means between about 30% and that limit; further: 0% is about no effect
#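 Fluo-8 calcium influx in TRPV1-expressing cells, kinetic read (ex 480/em 520 nm). Compound added and read 3 min for agonist activity, followed by capsaicin at EC20 final and 2 min further read for enhancement.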
# Starred values were filed as active, the others as inactive; u = inconclusive; x = no result shown; [ ] = dose if it differs, or a comment. Unless noted, the call rests on the fitted dose curve; in most records, active means well fitted curve in the direction sought with a large enough effect; inconclusive means small, poorly fitted or top-dose-only effect, or another doubt; inactive means no such curve, though single readings can be large; an effect the other way counts as inactive or inconclusive.
SMILES,RORgamma inh,TRPV1 ag,Gal4-VP16 FLuc,uPA surface inh,TRPV1 potentiator
CC(=O)Oc1ccc(N2C(=O)C3C4C=CC(CO)(O4)C3C2=O)cc1 (stereo unspecified),5µM*,-2,u,3%,6
O=c1c(Cl)c(N2CCOCC2)cnn1-c1nc2ccccc2[nH]1,u,2,u,u,-8
COc1cc(CNS(=O)(=O)c2ccc3c(c2)CC(C)N3C(C)=O)cc(OC)c1OC (stereo unspecified),29%,-4,22µM*,-2%,7
Cc1nc2ccccc2c(=O)n1/N=C/c1c(O)ccc2ccccc12,13µM*,3,u,-3%,-9
COC(=O)c1sc(C(=O)OC)c(C(=O)OC)c1C(=O)OC,-5%,4,-8%,3%,-2
CC(C)C[C@@H](CC(=O)N[C@@H](CCC(=O)O)CC(=O)O)NC(=O)[C@@H]1CCCC[C@H]1NC(=O)C[C@@H](NC(=O)C[C@H](Cc1ccccc1)NC(=O)[C@@H]1CNCC[C@H]1N)C(C)C,5%,x,-25%,x,x
CC(=O)NC1CC2CCCC(C1)N2C(=O)Nc1cccc(C(C)=O)c1 (stereo unspecified),x,x,x,20%,x
CCCC[C@@H]1CCCO[C@@](C(=O)NCCOC)(C(F)(F)F)C1,-6%,x,-6%,x,x
COc1ccc(CC(=O)N2CCN(c3cccc(Cl)c3)CC2)cc1OC,u,98*,-7%,-4%,-16
COc1cc2c(cc1OC)C(C)N(S(=O)(=O)c1cn(C)cn1)CC2 (stereo unspecified),-1%,-4,5%,-2%,4
COc1cc(/C=C2\CCc3c2nc2ccccc2c3C(=O)O)cc(OC)c1OC,10µM*,x,u,u,x
Cc1[nH]n(-c2cccc3ccccc23)c(=O)c1/C=N/NC(=O)c1cccc([N+](=O)[O-])c1,2.8µM*,27,3.5µM*,23%,-17
COCCCNC(=S)N/N=C/c1ccc(OC)c(Br)c1,1µM*,0,11µM*,0%,-6
Oc1c(Br)cc(Br)cc1/C=N/n1c(-c2ccccc2)n[nH]c1=S,u,-3,u,-7%,-4
Cc1ccc(C)c(N2CC(C(=O)Nc3nccs3)CC2=O)c1 (stereo unspecified),0%,-3,4%,5%,16
COc1ccccc1/C=C/C=N/n1c(-c2ccco2)n[nH]c1=S,0.63µM*,x,2%,1%,x
Cc1ncc(CO)c(/C=N/NC(=O)c2ccc(Br)cc2)c1O,11µM*,0,u,x,-1
CCC(C)NC(=O)CSc1nnc(-c2cc(OC)c(OC)c(OC)c2)c(-c2cc(OC)c(OC)c(OC)c2)n1 (stereo unspecified),2.8µM*,5,u,-3%,-5
CCC(CC)c1nnc(NC(=O)CCNC(=O)c2ccccc2Cl)s1,u,0,1%,3%,5
CN1CCN(C(c2ccccn2)c2cc(Cl)c3cccnc3c2O)CC1 (stereo unspecified),1.4µM*,5,5µM*,u,0
Cc1ccc(NC2=C(Cl)C(=O)OC2OC(=O)c2ccco2)cc1 (stereo unspecified),11µM*,-1,-19%,-12%,9
COc1ccc(C(=O)NC(=S)Nc2nc(C)c(C(=O)N(C)C)s2)cc1,u,2,-5%,x,16
CCc1ccc(NC(=S)N2CCCC(C(F)(F)F)C2)cc1 (stereo unspecified),13µM*,-3,u,2%,-1
COc1ccc(C2CC(c3ccccc3)Oc3cc4c(cc32)OCO4)cc1 (stereo unspecified),5%,x,-16%,x,x
O=C(CNC(=O)C1COc2ccccc2O1)N/N=C/c1ccc(O)cc1O (stereo unspecified),13µM*,-1,-17%,-9%,6
SMILES,RORgamma inh,TRPV1 ag,Gal4-VP16 FLuc,uPA surface inh,TRPV1 potentiator
CC(C)Oc1ccc(CCC(=O)N/N=C/c2ccncc2)cc1,20µM*,u,-6%,0%,-29
COc1ccc(/C=N/Nc2nncc3ccccc23)c(OC)c1,4.5µM*,-1,22µM*,-8%,6
O=C1CN(C(=O)COc2ccc(F)cc2Br)c2ccccc2N1,34%,-5,-2%,0%,-7
O=C(O)c1ccc(/C=N/Nc2ncc(C(F)(F)F)cc2Cl)cc1,10µM*,x,13%,3%,x
S=C(NC1CCCCC1)N(CCc1ccccc1)CCc1ccccc1,10µM*,u,10µM*,-44%,14
O=C(NCc1cc(F)cc2c1OCCO2)[C@H]1C[C@@H]1[C@H](NP(=O)(c1ccccc1)c1ccccc1)c1ccccc1,-1%,x,10%,x,x
CC(=O)/C(=N\Nc1ccccc1Cl)Sc1nnc(-c2ccccc2)n1-c1ccccc1,10µM*,u,u,-6%,-21
CCCOc1ccc(CNC(=S)N/N=C/c2ccc([N+](=O)[O-])cc2)cc1,1.3µM*,3,1.6µM*,1%,0
Cc1cc(N/N=C/c2ccc(N(C)C)cc2)nc(NCc2ccccc2)n1,-28%,-2,-3%,-65%,-1
C=CCNc1cc(C(F)(F)F)nc(-c2ccccn2)n1,1.6µM*,x,7.1µM*,3%,x
CN(C(=O)c1ccc(Cl)cc1)C1CCS(=O)(=O)C1 (stereo unspecified),x,x,x,17%,x
COc1cc(C(=O)/C=C/c2cccnc2)ccc1O,10µM*,-1,u,-12%,0
COc1ccc(NC(=S)NC23CN4CN(CN(C4)C2)C3)c(OC)c1,2%,2,-3%,5%,-1
Cn1c(=O)c(-c2cc(F)cc(F)c2)nc2cnc(N3CCNCC3)nc21,-8%,x,-3%,x,x
CC(=O)Nc1ccc(NC(=S)Nc2ccccc2)cc1,-26%,1,-12%,4%,8
Oc1ccc(N=Nc2ccccc2)o1,u,3,16µM*,6.3µM*,5
O=C1C2C3C=CC(C4CC34)C2C(=O)N1c1ccc2c(c1)OCO2 (stereo unspecified),-5%,1,-9%,1%,14
Cc1cc(C)nc(N/N=C/c2ccccc2OCc2cccc(Br)c2)n1,50µM*,23,35µM*,7%,6
Brc1ccc(-c2ccc(/C=N/Nc3nc(N4CCOCC4)nc(N4CCOCC4)n3)o2)cc1,-1%,1,2%,-1%,3
CCCc1c(OCC(O)COc2ccc3c(=O)cc(C(=O)O)oc3c2CCC)ccc(C(C)=O)c1O (stereo unspecified),27%,x,-16%,x,x
O=C(Nc1cccc(S(=O)(=O)N2CCCC2)c1)c1cc(=O)[nH]c2ccccc12,x,4,x,-10%,1
O=C(N/N=C/C(Cl)=C/c1ccccc1)c1ccccn1,u,u,u,-11%,-1
